From PubChem BioAssay (Tox21)
Records with an inconclusive call do not appear. The source made the active and inactive calls. Unless noted, the call rests on the fitted dose curve; in most records, active means well fitted curve in the direction sought with a large enough effect in the repeat runs; inconclusive means weak or mixed curves; inactive means no such curve, though single readings can be large; an effect the other way counts as inactive or inconclusive.

Experiments:
[1] = qHTS assay for small molecule agonists of the p53 signaling pathway (AID 651631; calls by dose curve; further: nearly all actives have a fitted effect of over 15% in size; further: potency means the concentration at half of the fitted maximal effect); conditions: HCT-116 p53RE-bla reporter, beta-lactamase FRET ratio, 16 h; series mostly up to 73.3 µM
Summary of the method: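 HCT-116 p53RE-bla reporter line, 16 h compound treatment at 37 °C, then fluorescence after 2 h with B/G FRET substrate.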

[2] = qHTS assay for small molecules that induce genotoxicity in human embryonic kidney cells expressing luciferase-tagged ATAD5 (AID 651632); conditions: HEK293T ATAD5-luciferase induction, 16 h; series mostly up to 83.3 µM; further: nearly all actives have a fitted effect of over 15% in size; further: potency means the concentration at half of the fitted maximal effect
Summary of the method: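 Test compounds were delivered by pin tool onto HEK293T reporter cells (2,000/well) expressing ATAD5 fused to luciferase. After 16 hr at 37C, 5% CO2, Amplite was added for 30 min at room temperature and luminescence was measured.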

[3] = qHTS assay for small molecule agonists of the p53 signaling pathway - cell viability (AID 651633; calls by dose curve; further: nearly all actives have a fitted effect of over 30% in size); conditions: p53RE-bla HCT-116 viability, ATP luminescence, 16 h; series mostly up to 83.3 µM
Summary of the method: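 p53RE-bla cells were treated with compound for 16 hours at 37 C. Cytotoxicity was then measured as CellTiter-Glo luminescence after 30 min at room temperature.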

[4] = qHTS assay for small molecules that induce genotoxicity in human embryonic kidney cells expressing luciferase-tagged ATAD5 - cell viability (AID 651634; calls by dose curve; further: nearly all actives have a fitted effect of over 25% in size; further: potency means the concentration at half of the fitted maximal effect); conditions: HEK293T ATAD5-luc cells viability, CellTiter-Fluor, 15.5 h; series mostly up to 83.3 µM
Summary of the method: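 Quantitative high-throughput format. HEK293T cells expressing ATAD5 fused to luciferase were plated at 2,000 cells/well and treated 15.5 hr with compound versus DMSO. Viability was determined by fluorescent live-cell protease substrate, 30 min at 37C.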

[5] = qHTS assay to test for compound auto fluorescence at 590 nm (red) in HepG2 cells (AID 720674); conditions: HepG2 autofluorescence, red 540/590 nm, 1 h; series mostly up to 91.3 µM
Summary of the method: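 Seeding: 2,000 HepG2 cells/well, MEM/10% FBS, overnight 37 C. Dosing: compound vs DMSO. Incubation: 1 hr, 37 C, 5% CO2. Read: fluorescence 540 ex/590 em, Rose Bengal sodium as red reference.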

[6] = qHTS assay to test for compound auto fluorescence at 535 nm (green) in HepG2 cells (AID 720675); conditions: green autofluorescence 485/535 nm, 1 h; series mostly up to 91.3 µM
[7] = qHTS assay to test for compound auto fluorescence at 460 nm (blue) in HEK293 cells (AID 720678); conditions: blue autofluorescence 405/460 nm; series mostly up to 91.3 µM
Summary of the method: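 After cell attachment (4-5 hr, 37C), compounds were pinned onto HEK293 monolayers in 10% dialyzed FBS medium. The blue channel (405/460 nm) was read following overnight culture. Equivalency was calculated against triamterene.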

[8] = qHTS assay to test for compound auto fluorescence at 590 nm (red) in HEK293 cells (AID 720679); conditions: red autofluorescence 540/590 nm; series mostly up to 91.3 µM
Summary of the method: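 Plates of HEK293 cells (10% dialyzed FBS) are treated with 23 nL compound or DMSO vehicle after a 4-5 hr attachment period, incubated overnight at 37C, and read for red fluorescence at 540/590nm.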

[9] = qHTS assay for small molecule disruptors of the mitochondrial membrane potential (AID 720635); conditions: HepG2 mitochondrial membrane potential, Mito-MPS dye ratio; series mostly up to 83.2 µM; further: potency means the concentration at half of the fitted maximal effect
Summary of the method: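 HepG2 cells exposed to compound 1 hr at 37C, then Mito-MPS dye 30 min. Ratio read of aggregate (540/590 nm) versus monomer (490/535 nm) fluorescence.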

[10] = qHTS assay for small molecule disruptors of the mitochondrial membrane potential - cell viability (AID 720634; calls by dose curve; further: nearly all actives have a fitted effect of over 20% in size; further: potency means the concentration at half of the fitted maximal effect); conditions: HepG2 viability, ATP luminescence (CellTiter-Glo), 1 h; series mostly up to 83.2 µM
Summary of the method: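 Same-well counter-screen: following the MMP dye addition, CellTiter-Glo was added to 1 hr compound-treated HepG2 cells and luminescence read after 30 min at room temperature.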
On the % scale 0 is the no-effect control and ±100 the full control effect.

C(=C\c1ccccc1)/c1ccccc1
inactive: Potency [1] | Potency [2] | Potency [3] | Potency [4] | outcome [5] | outcome [6] | Potency [7] | outcome [8]

CC[N+](CC)(CCNC(=O)C(=O)NCC[N+](CC)(CC)Cc1ccccc1Cl)Cc1ccccc1Cl
inactive: Potency [1] | Potency [2] | Potency [3] | Potency [4] | Potency [9] | outcome [5] | Potency [7] | outcome [8]

CC[C@]1(O)C[C@H]2CN(CCc3c([nH]c4ccccc34)[C@@](C(=O)OC)(c3cc4c(cc3OC)N(C=O)[C@H]3[C@@](O)(C(=O)OC)[C@H](OC(C)=O)[C@]5(CC)C=CCN6CC[C@]43[C@@H]65)C2)C1
active: Potency [1] 0.0084 µM | Potency [2] 0.75 µM | Potency [4] 0.0473 µM | Potency [9] 3.76 µM
inactive: Potency [3] | outcome [5] | Potency [7] | outcome [8]

CC(=O)Nc1cc(S(=O)(=O)O)cc2cc(S(=O)(=O)O)c(N=Nc3ccccc3)c(O)c12
inactive: Potency [1] | Potency [2] | Potency [3] | outcome [5] | outcome [6] | outcome [8]
active: Potency [4] 30.6 µM

CC(CCC(=O)O)C(=O)O (configuration not stated)
inactive: Potency [1] | Potency [2] | Potency [3] | Potency [4] | Potency [9] | outcome [5] | outcome [6] | Potency [7] | outcome [8]

Cc1cccc(N(C)C(=S)Oc2ccc3c(c2)CCC3)c1
inactive: Potency [1] | Potency [2] | Potency [3] | Potency [4] | outcome [5] | outcome [6] | Potency [7] | outcome [8]

O=C(CCc1ccc(O)cc1)c1c(O)cc(O)cc1O
active: Potency [1] 70.1 µM | Potency [9] 3.13 µM
inactive: Potency [2] | Potency [3] | outcome [5] | outcome [6] | Potency [7] | outcome [8]

O=C1c2ccccc2C(=O)c2c(O)c(O)cc(O)c21
active: Potency [9] 27.3 µM
inactive: Potency [1] | Potency [2] | Potency [3] | outcome [5] | outcome [6] | Potency [7] | outcome [8]

Clc1cc(Cl)nc(Cl)n1
inactive: Potency [1] | Potency [3] | Potency [10] | Potency [9] | outcome [5] | outcome [6] | Potency [7] | outcome [8]

C/C=C(/C(=C/C)c1ccc(O)cc1)c1ccc(O)cc1
inactive: Potency [2] | Potency [4] | Potency [10] | fluorescence, relative to Rose Bengal [5] 0.479% [at 18.6 µM] | fluorescence, % of fluorescein control [6] 0.154% [at 18.6 µM] | fluorescence, % of triamterene [7] 0.118% [at 18.6 µM] | fluorescence, % of fluorescent control [8] 0.023% [at 18.6 µM]
active: Potency [1] 3.2 µM | Potency [9] 9.02 µM

CCCCCC[C@@H](O)C/C=C\CCCCCCCC(=O)OCC(O)CO (some centres not stated)
inactive: Potency [1] | Potency [2] | Potency [3] | Potency [4] | outcome [5] | outcome [6] | Potency [7] | outcome [8]

COc1cc(C(=O)NCCCCCC(=O)O)cc(OC)c1OC
inactive: Potency [1] | Potency [2] | Potency [3] | Potency [4] | Potency [9] | outcome [5] | outcome [6] | Potency [7] | outcome [8]

NC1[C@H]2CN(c3nc4c(cc3F)c(=O)c(C(=O)O)cn4-c3ccc(F)cc3F)C[C@@H]12 (some centres not stated)
inactive: Potency [3] | Potency [10] | outcome [5] | outcome [6] | Potency [7] | outcome [8]
active: Potency [1] 29.8 µM

O=C1c2ccccc2C(=O)C1c1ccc(Br)cc1
inactive: Potency [1] | Potency [2] | Potency [3] | Potency [4] | Potency [9] | outcome [5] | outcome [6] | Potency [7] | outcome [8]

Oc1cccc(O)c1O
inactive: Potency [1] | Potency [2] | Potency [3] | Potency [4] | outcome [5] | outcome [6] | Potency [7] | outcome [8]

c1cc(N(CC2CO2)CC2CO2)ccc1Cc1ccc(N(CC2CO2)CC2CO2)cc1 (configuration not stated)
inactive: Potency [3] | outcome [5] | outcome [6] | Potency [7] | outcome [8]
active: Potency [1] 24.3 µM | Potency [2] 15.4 µM | Potency [10] 48.6 µM | Potency [9] 27.3 µM

C=CC(=O)OCC1CC2CC1C1CCC(COC(=O)C=C)C21 (configuration not stated)
active: Potency [1] 54.5 µM
inactive: Potency [10] | outcome [5] | outcome [6] | Potency [7] | outcome [8]

CCN(CC)CCNC(=O)COc1ccc(OC)cc1
inactive: Potency [2] | Potency [3] | Potency [4] | Potency [10] | Potency [9] | outcome [5] | outcome [6] | Potency [7] | outcome [8]

O=C(OC(=O)c1ccccc1)c1ccccc1
inactive: Potency [2] | Potency [3] | Potency [4] | Potency [10] | Potency [9] | outcome [5] | outcome [6] | Potency [7] | outcome [8]

Nc1nnc(-c2ccc([N+](=O)[O-])o2)o1
inactive: Potency [2] | Potency [3] | Potency [4] | Potency [10] | outcome [5] | outcome [6] | Potency [7] | outcome [8]
active: Potency [9] 61.1 µM

C[C@]1(Cn2ccnn2)[C@H](C(=O)O)N2C(=O)C[C@H]2S1(=O)=O
inactive: Potency [2] | Potency [3] | Potency [4] | Potency [10] | outcome [5] | outcome [6] | Potency [7] | outcome [8]

COc1ncnc(NS(=O)(=O)c2ccc(N)cc2)c1OC
inactive: Potency [2] | Potency [3] | Potency [4] | Potency [10] | Potency [9] | outcome [5] | outcome [6] | Potency [7] | outcome [8]

CC(=O)OCC(=O)NCCCOc1cccc(CN2CCCCC2)c1
inactive: Potency [2] | Potency [3] | Potency [4] | Potency [10] | Potency [9] | outcome [5] | Potency [7] | outcome [8]

CN1CCCC(CC2c3ccccc3Sc3ccccc32)C1 (configuration not stated)
inactive: Potency [2] | Potency [3] | Potency [4] | Potency [10] | fluorescence, relative to Rose Bengal [5] 0.272% [at 18.6 µM] | fluorescence, % of fluorescein control [6] -0.0795% [at 18.6 µM] | fluorescence, % of triamterene [7] 0.136% [at 18.6 µM] | fluorescence, % of fluorescent control [8] -0.0119% [at 18.6 µM]
